Results as given in the supplement of paper PMC10338343.
± gives the standard deviation.

Test system: MILI (PIWIL2) piRISC loaded with L1MC piRNA (26 nt)
Assay: pre-steady-state target cleavage rate (min^-1); guide: L1MC piRNA 5'p-UAACUAAAUACUAUGCAAGCUGUAGG; MIWI and MILI are mouse PIWI proteins and EfPiwi is from a freshwater sponge; tags in brackets are library labels; higher = faster piRNA-guided slicing of the target
Conditions: auxiliary factor: 500 nM mouse GTSF1
Procedure, shortened: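 For Cleave-'n-Seq, a transcribed, DNA-blocked target RNA library […] met 1 nM active affinity-purified piRISC with one synthetic guide at 33 °C for 0–8 or 0–960 min in HEPES–potassium acetate buffer, with or without 500 nM GTSF1 partner protein. Uncleaved targets were sequenced and normalised to depth and weakly complementary targets, with three trials pooled and k3 capped at 0.0001 min^-1. A burst-and-steady-state fit supplied the pre-steady-state cleavage rate.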
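Also: 1 nM active piRISC with 0.1 nM target library at 33 °C single turnover.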

Sequence	pre-steady-state target cleavage rate
UCCUGGAUGAGCUUGCAUAGUAUAUAGAAA	0.00651 ± 0.005
UCCUGGAACAGCUUGCAUAGUAUUUAUUA	0.046 ± 0.014
UCCUGGAUGAGCUUGCAUACUAAUUAGUUA	0.0128 ± 0.0042
UCCUCCUACAGCUUGCAUAGAAUUUUCAAA	0.0466 ± 0.015
UCCUGGAACAGCUUGCAUAGUAUUUUGUAA	0.0402 ± 0.012
UCCUGGAUGUCCUUGCUUAGAAUUUAGUUA	0.00442 ± 0.004
UCCUGGAUGUCGUUCAUAGUAUUUAGUUA	0.013 ± 0.0035
UCCUGGAUGUCCUACGAUAGUAUUUAGUUA	0.007 ± 0.004
UCCUGGAUGUCCUUGCUAAGUAUUUAGUAA	0.0128 ± 0.006
UCCUGGAACUCGUUGCAUAGUAUUUACAAA	0.0537 ± 0.013
UCCUGGAUCUCCUUGCAUAGUAUUUACAAA	0.0872 ± 0.018
UCCUGGAUGUCCUUGCAUACUAUUUAGUAA	0.0148 ± 0.0062
UCCUGGAUGUCGAUGACAUAGUAUUUAGUUA	0.015 ± 0.0059
UCCUGCAACAGCUUGCAUAGAAUUUAGUUA	0.0925 ± 0.023
UCCUGGUACAGCUUGGAUACUAUUUAGUUA	0.153 ± 0.059
UCCUGGAUCAGCUACGAUAGUAUUUAGUUA	0.0475 ± 0.0093
UCCUCCUACAGCAAGCAUAGUAUUUACAAA	0.172 ± 0.032
UCCUCCUACAGCUAGCAUAGUAUUUAGAUA	0.144 ± 0.025

Sequence	pre-steady-state target cleavage rate
UCCUGGAACACGUUGCAUAGUAUUUACAAA	0.0879 ± 0.017
UCCUGGUACAGCUUGCAUAGUUUUUACAAA	0.0185 ± 0.0077
UCCUGGAUGUCGAUGCAUAGAAUUUAGUUA	0.0057 ± 0.0026
UCCUCCUACAGCUUGCAAUCUAUUUACAAA	0.0157 ± 0.0069
UCCUGCUACAGCUUGCAAUCUAUUUAGUAA	0.0639 ± 0.022
UCCUGGAUGUGCUUGCUUAGUAUUUAGAAA	0.0749 ± 0.017
UCCUGGAUGUGCUUGCAUAGUAAUUAGUAA	0.0721 ± 0.018
UCCUGGAAGAGCUUGCAUAGAAUUUAGUUA	0.0498 ± 0.011
UCCUGGAUGAGCUUGCAUAGUAUUUUGUAA	0.0267 ± 0.011
UCCUGGAUGUCCUUGCAUAGUAUUUAUUA	0.0219 ± 0.0073
UCCUGGAUGUCCUUGCUUAGUAUUAAGUUA	0.0115 ± 0.0047
UCCUGGUACAGCUAGCAUAGUAUUUACAAA	0.0365 ± 0.012
UCCUCCUACAGCUUGCAAUCUAUUUAGUAA	0.0401 ± 0.0094
UCCUGGAACAGCUUGCAUAGUAUAAUCAAA	0.0568 ± 0.016
UCCUGGUACAGCUUGCAUAGAAUUUAGAUA	0.0253 ± 0.013
UCCUCCUACAGCUUGCAUAGAUAUUAGUAA	0.015 ± 0.007
UCCUGGUACAGCUUGCAUAGUUUUUUGUUA	0.0564 ± 0.015

Same assay, conditions: auxiliary factor: none (no GTSF1)

Sequence	pre-steady-state target cleavage rate
UCCUGGAUCAGCUUGCAUUCUAUUUACAAA	< 0.0001
UCCUGGAUGUCGAACGUAUUUAUUUAGUUA	< 0.0001
UCCUGGUACAGCUUGCAUACAAUUUAGUUA	0.00451 ± 0.0027
UCCUGGAUGUCGAACCAUAGUAAUUUGUUA	< 0.0001
UCCUGGAUGUCGAACCUUAGUAUUUAGAUA	< 0.0001
